Results published in the supplement of paper PMC12282887.
± gives the standard deviation of the averaged measurements.

Assays:
Assay in all cases: promoter activity interaction Z-score (Lux/OD deviation from empty-vector control); higher = stronger promoter induction by the compound
[1] = system: E. coli BW25113 acrABp lux reporter
How it was run: (§1)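 E. coli BW25113, as wild type or one of three single-gene deletion strains, carried low-copy luxCDABE promoter reporters and grew in 40 µl LB Lennox in 384-well plates at 37°C, with OD600 and luminescence read every 30 min for 12 h. Each compound was run at four 1:2 dilutions in biological duplicates, integration spanned 0–8 h for wild type and 1–9 h for deletion strains, and wells under 10% of the median growth value were dropped. The score is the Z-transformed residual of growth-normalised luminescence fitted against a control.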

[2] = system: E. coli BW25113 marRABp lux reporter
How it was run: as §1

[3] = system: E. coli BW25113 micFp lux reporter
How it was run: as §1

[4] = system: E. coli BW25113 ompFp lux reporter
How it was run: as §1

[5] = system: E. coli BW25113 robp lux reporter
How it was run: as §1

[6] = system: E. coli BW25113 soxSp lux reporter
How it was run: as §1

[7] = system: E. coli BW25113 tolCp lux reporter
How it was run: as §1

[8] = 0.29 µg/ml, genetic background: wild type
[9] = 0.29 µg/ml, genetic background: ΔmarA
[10] = 0.29 µg/ml, genetic background: Δrob
[11] = 0.29 µg/ml, genetic background: ΔsoxS
[12] = 0.58 µg/ml, genetic background: wild type
[13] = 0.58 µg/ml, genetic background: ΔmarA
[14] = 0.58 µg/ml, genetic background: Δrob
[15] = 0.58 µg/ml, genetic background: ΔsoxS
[16] = 1.2 µg/ml, genetic background: wild type
[17] = 1.2 µg/ml, genetic background: ΔmarA
[18] = 1.2 µg/ml, genetic background: Δrob
[19] = 1.2 µg/ml, genetic background: ΔsoxS
[20] = 2.3 µg/ml, genetic background: wild type
[21] = 2.3 µg/ml, genetic background: ΔmarA
[22] = 2.3 µg/ml, genetic background: Δrob
[23] = 2.3 µg/ml, genetic background: ΔsoxS

With `COc1cccc2c1C(=O)c1c(O)c3c(c(O)c1C2=O)C[C@@](O)(C(=O)CO)C[C@@H]3O[C@H]1C[C@H](N)[C@H](O)[C@H](C)O1` [Doxorubicin] the “promoter activity interaction Z-score” value [1, 8] was 0.264 ± 0.31, the “promoter activity interaction Z-score” value [1, 9] was -0.773 ± 0.32 and the “promoter activity interaction Z-score” value [1, 10] was -0.101 ± 0.29. The “promoter activity interaction Z-score” value [1, 11] was -0.227 ± 0.054, the “promoter activity interaction Z-score” value [1, 12] was -0.00519 ± 0.22 and the “promoter activity interaction Z-score” value [1, 13] was -0.484 ± 0.49. For the same molecule, the “promoter activity interaction Z-score” value [1, 14] was 0.115 ± 0.14, the “promoter activity interaction Z-score” value [1, 15] was 0.371 ± 0.49 and the “promoter activity interaction Z-score” value [1, 16] was 0.261 ± 0.022. For the same molecule, the “promoter activity interaction Z-score” value [1, 17] was -0.464 ± 0.4, the “promoter activity interaction Z-score” value [1, 18] was -0.135 ± 0.15 and the “promoter activity interaction Z-score” value [1, 19] was 0.0497 ± 0.23. For the same molecule, the “promoter activity interaction Z-score” value [1, 20] was 0.546 ± 0.062, the “promoter activity interaction Z-score” value [1, 21] was -0.437 ± 0.036 and the “promoter activity interaction Z-score” value [1, 22] was 6.35e-05 ± 0.4. For the same molecule, the “promoter activity interaction Z-score” value [1, 23] was 0.827 ± 0.68, the “promoter activity interaction Z-score” value [2, 8] was 0.237 ± 0.34 and the “promoter activity interaction Z-score” value [2, 9] was -0.264 ± 0.2. For the same molecule, the “promoter activity interaction Z-score” value [2, 10] was -0.254 ± 0.1, the “promoter activity interaction Z-score” value [2, 11] was 0.0277 ± 0.11 and the “promoter activity interaction Z-score” value [2, 12] was -0.0763 ± 0.21. The “promoter activity interaction Z-score” value [2, 13] was 0.0102 ± 0.26, the “promoter activity interaction Z-score” value [2, 14] was -0.188 ± 0.032 and the “promoter activity interaction Z-score” value [2, 15] was 0.0987 ± 0.23. For the same molecule, the “promoter activity interaction Z-score” value [2, 16] was 0.0323 ± 0.31, the “promoter activity interaction Z-score” value [2, 17] was -0.148 ± 0.1 and the “promoter activity interaction Z-score” value [2, 18] was -0.236 ± 0.064. For the same molecule, the “promoter activity interaction Z-score” value [2, 19] was 0.0249 ± 0.092, the “promoter activity interaction Z-score” value [2, 20] was -0.0695 ± 0.11 and the “promoter activity interaction Z-score” value [2, 21] was -0.158 ± 0.16. The “promoter activity interaction Z-score” value [2, 22] was -0.24 ± 0.021, the “promoter activity interaction Z-score” value [2, 23] was -0.0671 ± 0.12 and the “promoter activity interaction Z-score” value [3, 8] was 0.258 ± 0.51. For the same molecule, the “promoter activity interaction Z-score” value [3, 9] was 0.00982 ± 0.04, the “promoter activity interaction Z-score” value [3, 10] was -0.233 ± 0.1 and the “promoter activity interaction Z-score” value [3, 11] was -0.236 ± 0.048. For the same molecule, the “promoter activity interaction Z-score” value [3, 12] was -0.041 ± 0.36, the “promoter activity interaction Z-score” value [3, 13] was 0.043 ± 0.035 and the “promoter activity interaction Z-score” value [3, 14] was -0.0843 ± 0.009. For the same molecule, the “promoter activity interaction Z-score” value [3, 15] was 0.253 ± 0.04, the “promoter activity interaction Z-score” value [3, 16] was -0.0305 ± 0.051 and the “promoter activity interaction Z-score” value [3, 17] was -0.0475 ± 0.075. The “promoter activity interaction Z-score” value [3, 18] was -0.046 ± 0.01, the “promoter activity interaction Z-score” value [3, 19] was -0.0734 ± 0.14 and the “promoter activity interaction Z-score” value [3, 20] was -0.114 ± 0.2. The “promoter activity interaction Z-score” value [3, 21] was -0.105 ± 0.05, the “promoter activity interaction Z-score” value [3, 22] was -0.179 ± 0.24 and the “promoter activity interaction Z-score” value [3, 23] was 0.5393 ± 0.002. The “promoter activity interaction Z-score” value [4, 8] was 0.731 ± 0.14, the “promoter activity interaction Z-score” value [4, 9] was 0.137 ± 0.52 and the “promoter activity interaction Z-score” value [4, 10] was 0.0129 ± 0.29. The “promoter activity interaction Z-score” value [4, 11] was 0.416 ± 0.18, the “promoter activity interaction Z-score” value [4, 12] was 0.4996 ± 0.0037 and the “promoter activity interaction Z-score” value [4, 13] was 0.465 ± 0.3. For the same molecule, the “promoter activity interaction Z-score” value [4, 14] was 0.853 ± 0.58, the “promoter activity interaction Z-score” value [4, 15] was 0.476 ± 0.015 and the “promoter activity interaction Z-score” value [4, 16] was 0.149 ± 0.086. The “promoter activity interaction Z-score” value [4, 17] was 0.206 ± 0.067, the “promoter activity interaction Z-score” value [4, 18] was 0.0157 ± 0.25 and the “promoter activity interaction Z-score” value [4, 19] was 0.0237 ± 0.37. The “promoter activity interaction Z-score” value [4, 20] was 0.745 ± 0.73, the “promoter activity interaction Z-score” value [4, 21] was 0.961 ± 0.018 and the “promoter activity interaction Z-score” value [4, 22] was 0.674 ± 0.97. For the same molecule, the “promoter activity interaction Z-score” value [4, 23] was 1.34 ± 0.69, the “promoter activity interaction Z-score” value [5, 8] was 1.18 ± 0.82 and the “promoter activity interaction Z-score” value [5, 9] was -0.24 ± 0.58. For the same molecule, the “promoter activity interaction Z-score” value [5, 10] was 0.206 ± 0.23, the “promoter activity interaction Z-score” value [5, 11] was 0.239 ± 0.22 and the “promoter activity interaction Z-score” value [5, 12] was 0.596 ± 0.27. For the same molecule, the “promoter activity interaction Z-score” value [5, 13] was 0.16 ± 0.16, the “promoter activity interaction Z-score” value [5, 14] was 0.385 ± 0.43 and the “promoter activity interaction Z-score” value [5, 15] was 0.541 ± 0.27. For the same molecule, the “promoter activity interaction Z-score” value [5, 16] was 0.714 ± 0.13, the “promoter activity interaction Z-score” value [5, 17] was -0.447 ± 0.99 and the “promoter activity interaction Z-score” value [5, 18] was 0.329 ± 0.74. The “promoter activity interaction Z-score” value [5, 19] was 0.0896 ± 0.043, the “promoter activity interaction Z-score” value [5, 20] was 0.943 ± 0.18 and the “promoter activity interaction Z-score” value [5, 21] was 0.445 ± 0.36. For the same molecule, the “promoter activity interaction Z-score” value [5, 22] was -0.208 ± 0.44, the “promoter activity interaction Z-score” value [5, 23] was 0.518 ± 0.087 and the “promoter activity interaction Z-score” value [6, 8] was 0.269 ± 0.063. The “promoter activity interaction Z-score” value [6, 9] was 0.0336 ± 0.05, the “promoter activity interaction Z-score” value [6, 10] was -0.322 ± 0.09 and the “promoter activity interaction Z-score” value [6, 11] was 0.15 ± 0.14. The “promoter activity interaction Z-score” value [6, 12] was 0.223 ± 0.25, the “promoter activity interaction Z-score” value [6, 13] was 0.0456 ± 0.13 and the “promoter activity interaction Z-score” value [6, 14] was 0.138 ± 0.19. For the same molecule, the “promoter activity interaction Z-score” value [6, 15] was 0.329 ± 0.29, the “promoter activity interaction Z-score” value [6, 16] was 0.245 ± 0.26 and the “promoter activity interaction Z-score” value [6, 17] was -0.00668 ± 0.18. For the same molecule, the “promoter activity interaction Z-score” value [6, 18] was -0.0803 ± 0.088, the “promoter activity interaction Z-score” value [6, 19] was -0.0415 ± 0.028 and the “promoter activity interaction Z-score” value [6, 20] was 0.426 ± 0.46. For the same molecule, the “promoter activity interaction Z-score” value [6, 21] was 0.0221 ± 0.059, the “promoter activity interaction Z-score” value [6, 22] was -0.22 ± 0.18 and the “promoter activity interaction Z-score” value [6, 23] was 0.285 ± 0.86. For the same molecule, the “promoter activity interaction Z-score” value [7, 8] was 0.409 ± 0.23, the “promoter activity interaction Z-score” value [7, 9] was 0.025 ± 0.4 and the “promoter activity interaction Z-score” value [7, 10] was -1.33 ± 0.07. The “promoter activity interaction Z-score” value [7, 11] was -0.509 ± 0.71, the “promoter activity interaction Z-score” value [7, 12] was 0.591 ± 0.37 and the “promoter activity interaction Z-score” value [7, 13] was 0.129 ± 0.57. The “promoter activity interaction Z-score” value [7, 14] was -0.418 ± 0.28, the “promoter activity interaction Z-score” value [7, 15] was 0.558 ± 0.63 and the “promoter activity interaction Z-score” value [7, 16] was 0.186 ± 1.3. For the same molecule, the “promoter activity interaction Z-score” value [7, 17] was -0.979 ± 0.47, the “promoter activity interaction Z-score” value [7, 18] was -0.8316 ± 0.0065 and the “promoter activity interaction Z-score” value [7, 19] was -0.712 ± 0.47. For the same molecule, the “promoter activity interaction Z-score” value [7, 20] was -0.527 ± 0.035, the “promoter activity interaction Z-score” value [7, 21] was -0.261 ± 0.0072 and the “promoter activity interaction Z-score” value [7, 22] was -1.42 ± 0.035. The “promoter activity interaction Z-score” value [7, 23] was 0.704 ± 0.5.
